# PostGolgi ctrl – growth of the yeast control strain, post-Golgi counter-screen; efflux-deficient yeast background strain, growth absorbance A615, 16 h; inhibition, % at 10 µM; 5% of 98,000 active; AID 738
# PostGolgi yeast – growth inhibition of a yeast mutant, post-Golgi transport screen. post-Golgi transport phenotypic cell assay. inhibition, % at 10 µM. 0.9% of 98,000 active;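 further: yeast cells grown in 1536-well plates; yeast grown about 18 h at 30C before absorbance read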
# Cav32 inh – inhibitors of human Cav3.2 T-type calcium channel | Cav3.2-expressing cells, Fluo-4 calcium fluorescence FDSS; stronger effect = lower value | B-score at 10 µM | 4% of 100,000 active | AID 449739;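 active means single-dose well whose peak fluorescence ratio is a statistical outlier from its plate by either plate-standardised score or position-corrected B-score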
# Target sequence (O95180 whole entry, looked up): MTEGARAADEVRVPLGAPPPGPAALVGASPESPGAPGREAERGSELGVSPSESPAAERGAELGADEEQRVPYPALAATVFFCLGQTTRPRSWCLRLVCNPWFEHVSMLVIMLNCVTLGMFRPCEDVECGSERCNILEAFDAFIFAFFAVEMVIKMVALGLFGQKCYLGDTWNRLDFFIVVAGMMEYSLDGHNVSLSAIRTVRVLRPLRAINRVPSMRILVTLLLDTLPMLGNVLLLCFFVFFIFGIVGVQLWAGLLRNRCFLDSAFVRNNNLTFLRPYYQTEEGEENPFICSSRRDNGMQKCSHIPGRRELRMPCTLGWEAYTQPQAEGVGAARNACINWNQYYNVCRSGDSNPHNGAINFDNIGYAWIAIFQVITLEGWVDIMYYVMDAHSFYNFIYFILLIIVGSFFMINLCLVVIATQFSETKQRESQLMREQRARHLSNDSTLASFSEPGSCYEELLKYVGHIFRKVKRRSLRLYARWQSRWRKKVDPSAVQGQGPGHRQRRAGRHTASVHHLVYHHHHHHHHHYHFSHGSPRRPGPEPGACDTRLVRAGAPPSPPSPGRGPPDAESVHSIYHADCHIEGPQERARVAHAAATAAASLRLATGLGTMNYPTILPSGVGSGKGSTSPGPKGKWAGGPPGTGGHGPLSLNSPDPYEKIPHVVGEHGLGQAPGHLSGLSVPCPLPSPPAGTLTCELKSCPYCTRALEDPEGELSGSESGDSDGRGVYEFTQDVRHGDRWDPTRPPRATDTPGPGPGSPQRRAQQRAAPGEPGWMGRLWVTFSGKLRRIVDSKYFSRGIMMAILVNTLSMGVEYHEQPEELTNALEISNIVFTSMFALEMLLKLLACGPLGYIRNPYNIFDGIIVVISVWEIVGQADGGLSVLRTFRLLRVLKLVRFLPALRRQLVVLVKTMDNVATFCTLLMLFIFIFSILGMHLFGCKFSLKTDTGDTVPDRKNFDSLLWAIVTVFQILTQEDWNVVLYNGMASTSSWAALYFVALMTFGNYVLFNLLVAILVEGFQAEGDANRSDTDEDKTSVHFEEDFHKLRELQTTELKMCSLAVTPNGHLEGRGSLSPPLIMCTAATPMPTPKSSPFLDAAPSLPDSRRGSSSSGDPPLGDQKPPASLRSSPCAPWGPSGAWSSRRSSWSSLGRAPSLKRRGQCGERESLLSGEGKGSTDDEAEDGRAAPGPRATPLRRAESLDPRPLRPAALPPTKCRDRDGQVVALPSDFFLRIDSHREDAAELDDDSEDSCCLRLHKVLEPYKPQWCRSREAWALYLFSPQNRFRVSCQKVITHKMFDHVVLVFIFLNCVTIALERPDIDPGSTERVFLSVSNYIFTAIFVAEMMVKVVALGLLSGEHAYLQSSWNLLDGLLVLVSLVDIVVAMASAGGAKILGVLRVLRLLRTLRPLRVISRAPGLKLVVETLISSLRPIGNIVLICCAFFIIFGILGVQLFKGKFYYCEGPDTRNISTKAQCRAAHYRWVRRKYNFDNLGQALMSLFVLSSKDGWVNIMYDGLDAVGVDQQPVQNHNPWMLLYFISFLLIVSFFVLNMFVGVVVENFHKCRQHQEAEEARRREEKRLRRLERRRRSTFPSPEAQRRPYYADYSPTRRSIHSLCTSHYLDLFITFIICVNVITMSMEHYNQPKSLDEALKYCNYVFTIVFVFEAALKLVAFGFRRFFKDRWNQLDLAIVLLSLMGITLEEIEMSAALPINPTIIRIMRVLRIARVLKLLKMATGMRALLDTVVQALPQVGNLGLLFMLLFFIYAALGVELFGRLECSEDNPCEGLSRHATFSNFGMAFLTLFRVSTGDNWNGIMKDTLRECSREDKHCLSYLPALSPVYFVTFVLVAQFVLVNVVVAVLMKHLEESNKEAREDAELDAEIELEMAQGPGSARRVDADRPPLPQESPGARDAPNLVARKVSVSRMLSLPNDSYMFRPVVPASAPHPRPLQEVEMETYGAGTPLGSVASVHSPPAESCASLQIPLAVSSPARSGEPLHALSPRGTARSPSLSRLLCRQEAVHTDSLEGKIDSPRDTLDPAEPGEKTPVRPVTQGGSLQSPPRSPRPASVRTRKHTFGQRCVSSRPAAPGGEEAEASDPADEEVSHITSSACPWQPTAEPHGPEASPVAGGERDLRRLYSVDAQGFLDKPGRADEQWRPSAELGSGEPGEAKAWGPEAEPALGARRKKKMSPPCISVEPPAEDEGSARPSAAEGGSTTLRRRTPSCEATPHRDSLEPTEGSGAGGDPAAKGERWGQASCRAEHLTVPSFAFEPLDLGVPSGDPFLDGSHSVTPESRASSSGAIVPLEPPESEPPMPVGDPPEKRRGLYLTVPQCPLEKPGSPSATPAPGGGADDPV
# PTK2B oligo ant – Pyk2 (human) oligomerization antagonism; Q293 cells, Pyk2 FERM NanoBiT luminescence; stronger effect = lower value; z-score (the deposit names both 25 µM and 10 µM); 0.83% of 99,000 active; Q14289;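 active means Z-score of -3 or lower, scaled per plate to the spread of control and sample wells; inactive means z-score above -3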;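 further: negative z-score means lost luminescence so less FERM oligomerization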
# The depositor's hits bear a star; . = no result shown. Rows were chosen to be rich in hits. Some 8% of all compounds tested hit in one or more screens of this group. Unless noted, no stated cut-off is given here; in the data, active means inhibition above about 30%; inactive means the rest.
SMILES,PostGolgi ctrl,PostGolgi yeast,Cav32 inh,PTK2B oligo ant
Cc1nn(-c2ccc(Cl)cc2)c(N)c1C(O)(CSc1nccn1C)C(F)(F)F (configuration not stated),13.1,12.0,-0.663,0.65
CCCCCCc1cc2cc(S(=O)(=O)c3ccc(Cl)cc3)c(=O)oc2cc1O,.,.,-0.214,.
COc1ccc(C(=O)N/N=C/c2ccc3cccc(OCc4ccccc4)c3n2)cc1,29.6,-15.3,-2.25,-3.99*
N#Cc1ccc(Oc2cccnc2)cc1C#N,0.0,-4.9,-0.958,0.33
COc1cccc(NC(=O)N2CCN(c3cccc(C)c3)C(C)C2)c1 (configuration not stated),5.5,18.0,-4.89*,-0.3
CC(=NCCCn1ccnc1)c1c(O)n(Cc2ccccc2)c(=O)[nH]c1=O,9.2,9.9,0.0919,-0.15
COc1ccc(-n2c(SCC(N)=O)nc3nc4c(cc3c2=O)COC(C)(C)C4)cc1,6.2,-4.8,.,0.76
O=C(Nn1c(=O)[nH]c2ccccc2c1=O)c1ccco1,25.3,5.0,0.376,-0.18
Oc1ccccc1-c1cc(-c2ccccc2Cl)[nH]n1,74.5*,-2.5,-0.928,-0.63
COc1cccc(OCCCCSc2ncccn2)c1,3.7,3.7,-1.92,0.67
Cc1cccc(NS(=O)(=O)c2cc(C(=O)N3CCc4ccccc4C3)ccc2Cl)c1C,73.9*,96.8*,-1.93,-2.08
Cc1cccc(N2CCN(C(=O)c3ccc4nc(-c5ccco5)c(-c5ccco5)nc4c3)CC2C)c1 (configuration not stated),5.6,1.5,-6.55*,-1.36
Cc1cc(NCC(C)C)n2ncnc2n1,6.7,11.4,0.304,-0.16
C=CCONC(=O)c1cc(OCC(F)(F)F)ccc1OCC(F)(F)F,7.8,0.5,-0.0503,-0.18
Cc1nnc(N2C(=O)C(O)=C(C(=O)c3ccco3)C2c2ccc(C(C)(C)C)cc2)s1 (configuration not stated),.,.,-3.67*,-0.97
O=C(NCc1ccco1)C(c1ccco1)N(CCc1ccccc1)C(=O)Cn1nnc2ccccc21 (configuration not stated),9.0,-2.0,-6.24*,-0.27
CC(=O)N1CCN(c2ccc([N+](=O)[O-])c(NCC3CCCO3)c2)CC1 (configuration not stated),-3.4,-7.7,0.302,-0.63
c1ccc(CN2c3ccccc3-c3nc4ccccc4n3C2c2ccccn2)cc1 (configuration not stated),43.2*,8.9,-6.59*,-2.1
Cc1sc2ncnc(NCC(C)(C)N3CCOCC3)c2c1C,-2.7,-3.2,1.88,1.23
CC1CCC(NC(=O)CN2CCCN(Cc3ccc(F)cc3Cl)C2=O)CC1 (configuration not stated),2.9,8.4,-3.89*,-0.11
O=C(Cc1ncc(C(F)(F)F)cc1Cl)Nc1ccc(F)cc1,9.5,-5.0,.,1.16
Cc1nn(C)c(Oc2ccccc2)c1CCNS(=O)(=O)c1ccc(Cl)cc1,21.1,-1.6,-6.94*,-1.36
O=C(N/N=C/c1cccc(Cl)c1Cl)Nc1ccccc1,36.2*,-3.5,-3.58,0.62
Cc1cc(NC(=O)COC(=O)C(Nc2ccc(C(F)(F)F)cc2Cl)C(C)C)no1 (configuration not stated),59.1*,3.4,-4.53*,-2.18
Cc1ccc(-n2nc(C(=O)N3CCOCC3)cc2-c2ccc(Cl)cc2)cc1,41.5*,13.6,-1.83,-1.87
SMILES,PostGolgi ctrl,PostGolgi yeast,Cav32 inh,PTK2B oligo ant
O=C(CCCc1ccccc1)Nc1cccc2c1CCCC2,36.8*,-1.0,0.0353,0.58
Cc1ccc(C2CC(c3ccccc3)=NN2C(=S)Nc2ccccc2)o1 (configuration not stated),13.8,28.6,-7.46*,-0.66
COc1ccc(Cn2nnc3c(=O)[nH]c(C(=O)NCCc4ccc(F)cc4)nc32)cc1OC,31.4*,1.3,0.79,.
CN(CC(=O)Nc1ccccc1N1CCOCC1)S(=O)(=O)c1ccc(F)cc1,31.1*,-4.7,-0.966,-0.56
COc1ccc(CCN2CC(C(=O)NCc3ccco3)CC2=O)cc1OC (configuration not stated),33.3*,-11.0,0.0861,2.48
CN(C)c1nc(SCCOC(=O)Nc2ccccc2)nc(N(C)C)n1,13.1,-6.1,-4.74*,-0.22
O=C(Nc1nccs1)c1ccc(COc2ccccc2Br)o1,18.2,0.0,-1.19,-1.31
O=c1ccc(/C=C/c2ccccc2)nn1Cc1ccccc1Cl,40.6*,-4.9,0.619,-0.39
O=C(O)CCC(=O)Nc1ccc(Cc2ccc(NC(=O)CCC(=O)O)cc2)cc1,19.2,-9.7,-0.157,2.29
Fc1ccccc1OCCSc1nnnn1-c1ccccc1,20.7,9.1,-3.11,-2.63
COc1ccc(C2CC2/C(=N/OC(=O)c2cccs2)c2ccccc2)cc1 (configuration not stated),40.2*,20.0,-5.99*,-0.83
Cc1ccccc1Cn1ccc(NC(=O)c2cnn3c(C(F)(F)F)cc(-c4ccco4)nc23)n1,32.7*,-0.7,-3.23,-1.81
CC(C(=O)Nc1ccc(C(=O)O)cc1)N1C(=O)c2ccccc2C1=O (configuration not stated),-7.2,9.6,-0.0154,-0.35
CCS(=O)(=O)N1CCN(c2ccc([N+](=O)[O-])c(NCc3ccccc3)c2)CC1,10.8,22.9,0.348,-1.3
CCC(CC)NC(=O)c1cc2c(C)nn(Cc3ccccc3Cl)c2s1,38.1*,0.3,0.0632,-0.65
Cc1ccc(CC(=O)N2CCN(c3ccccn3)CC2)cc1,3.9,0.5,0.512,0.05
CCOc1cc(C)c(C(C)C)cc1S(=O)(=O)NCc1ccccn1,18.6,1.4,1.51,-0.16
O=C(N/C=N/OCc1ccc(Cl)cc1Cl)NOCc1c(Cl)cccc1Cl,7.3,4.5,0.865,-0.82
COCCn1c(SCC(=O)Nc2ccc(S(=O)(=O)N(C)C)cc2)nc2ccccc21,10.7,-4.8,0.371,-0.06
Cc1cc(C)c(S(=O)(=O)c2ccccc2)c(OC(=O)c2cc(F)c(F)cc2Cl)n1,0.6,-3.3,0.0563,0.58
Cc1ccc(Cn2ccc(NC(=O)CCSc3nc(-c4ccco4)cc(C(F)(F)F)n3)n2)cc1,49.8*,2.0,-8.99*,1.11
CCOc1cc(NC(=O)c2ccccc2[N+](=O)[O-])c(OCC)cc1NC(=O)CC(C)C,-6.6,1.1,0.763,0.75
CCOC(=O)Cn1nc(C)n(-c2ccc(C)cc2)c1=O,2.5,18.9,.,0.48
Cc1ccccc1NS(=O)(=O)c1cc(C(=O)N2CCCC2)ccc1C,4.5,0.9,1.59,-1.31
Cc1cccc(OCCCCc2c(C)n[nH]c2C)c1,18.1,3.1,-5.83*,-1.39
SMILES,PostGolgi ctrl,PostGolgi yeast,Cav32 inh,PTK2B oligo ant
COc1ccc2c(c1OC)C(=O)N1c3cccc(Cl)c3C(=O)OC21 (configuration not stated),-2.0,0.3,-4.31*,2.19
COc1cc2[nH]c(=S)n(CCCN3CCOCC3)c(=O)c2cc1OC,-8.9,37.7*,1.05,0.41
Cc1ncc(CSc2nnnn2-c2ccccc2)c(N)n1,31.7*,-3.4,1.4,0.21
O=C(Oc1ccccc1Cl)c1ccc(-n2cncn2)nc1,8.7,6.5,1.22,0.03
CCN1N=C(c2ccccc2)Cn2c1nc1ccccc12,30.4*,17.1,1.14,0.96
S=c1[nH]nc(C2CCCCC2)n1/N=C/c1ccc(Br)s1,-7.3,0.8,0.869,0.46
